Assay outcomes (PubChem)
Pf growth 96h: Primary qHTS for delayed death inhibitors of the malarial parasite plastid, 96 hour incubation | AID 504834, 2011 | P. falciparum luciferase reporter growth, 96 h | Potency, µM (series often up to 28.7 µM), for the others: at the highest dose activity change, negative = inhibition, hits mostly inhibitors | 6.9% of 320,000 active; also: potency is read from the fitted curve at half-maximal effect
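Plates of compound plus infected erythrocytes (2% hematocrit, 0.05% parasitemia final) incubate 96 hours, 37 C, 5% CO2. Detection reagent added; reduced luminescence from the parasites' luciferase reporter flags inhibition.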
HCMV inh: qHTS Assay for inhibitors of the human cytomegalovirus (HCMV) | HFF cells, HCMV-luciferase reporter, 72 h; stronger effect = lower value | activity change, negative = inhibition, % at 57.5 µM | 4.5% of 410,000 active; in the data active = activity change below about -60%; inconclusive = no clear call, values can overlap the other calls; inactive = above about -39%
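Screen run at 2 compound doses on HFFs infected with reporter HCMV, MOI 1 PFU/cell. Luciferase activity from cell lysates at 72 h post infection gave inhibition relative to buffer-only and Salinomycin wells.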
LASV entry inh: qHTS for Inhibitors of binding or entry into cells for Lassa Virus. Lassa virus pseudotype entry inhibition, cell reporter. AID 540256, 2011. 1.2% of 300,000 active. Potency, µM (titrated, usually from 37.9 µM), for inactives: at the highest dose activity change, negative = inhibition, hits mostly inhibitors; calls by dose curve; tested in HEK293 cells; also: potency is read from the fitted curve at half-maximal effect; nearly all actives have a fitted effect of over 50% in size
MARV entry inh: qHTS for inhibitors of binding or entry into cells for Marburg Virus; Marburg virus pseudotyped entry inhibition, cell reporter; Potency, µM (top dose mostly 37.8 µM), without a hit: top-dose activity change, negative = inhibition, hits mostly inhibitors; 1.8% of 300,000 active; AID 540276, 2011; calls by dose curve; tested in HEK293 cells; also: potency is read from the fitted curve at half-maximal effect
Pf growth 48h: Primary qHTS for delayed death inhibitors of the malarial parasite plastid, 48 hour incubation; P. falciparum luciferase growth in erythrocytes, 48 h; Potency, µM (highest dose often 28.7 µM), inactives show at the top dose activity change, negative = inhibition, usual class: inhibitors; AID 504832, 2011; 5.9% of 310,000 active; also: potency is read from the fitted curve at half-maximal effect
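Parasite viability was followed by luminescence of a genomically integrated firefly luciferase. Cultures held 0.1% parasitemia at 2% hematocrit (final), incubated under 5% CO2 at 37 C.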
HCV inh: qHTS Assay for Inhibitors of Hepatitis C Virus (HCV) | Huh7.5.1 HCVcc-Cre infection, luciferase reporter, 44 h | Potency, µM (titrated, usually from 41.8 µM), for inactives: top-dose activity change, negative = inhibition, hits mostly inhibitors | 3.4% of 340,000 active | AID 651820, 2012; also: potency is read from the fitted curve at half-maximal effect
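HCVcc-Cre virus at an moi near 0.5 was added right after compound to cells cultured 4 h from seeding (1,000 cells/well). Luciferase activity was determined 44 h later, 15 min after substrate addition at RT.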
Active calls of the source: *; ? = inconclusive; . = no result given; [ ] = remark or other dose. Hits are enriched below; roughly 14% of the tested compounds scored in any of these assays. Unless noted, calls follow the shape of the dose curve; as a rule, active = well fitted inhibition curve with a large enough effect; inconclusive = small, poorly fitted or top-dose-only effect, or another doubt; inactive = no such curve, though single readings can be large or run the other way. % is scaled to controls: 0 for no effect and ±100 for the full control effect.

SMILES	Pf growth 96h	HCMV inh	LASV entry inh	MARV entry inh	Pf growth 48h	HCV inh
Cc1ccc(C(c2nnnn2CS(=O)(=O)c2ccc(C)cc2)N2CCN(c3ncccn3)CC2)cc1 (stereo not drawn)	?	33	?	?	4.1µM*	-7%
FC(F)(F)c1nnc2c(Sc3ccccc3)nc3ccc(Cl)cc3n12	?	-103*	?	?	?	11µM*
N#Cc1cccc(NS(=O)(=O)c2ccccc2Cl)c1	?	-21	.	.	-7%	17%
CC(C)COc1ccc(C(=O)Nc2sc3c(c2C(=O)O)CC(C)(C)OC3)cc1	10%	?	?	1.3µM*	47%	10µM*
COc1ccc(CCNC(=O)c2c([S-])n(-c3ccc(C)cc3)c3cccc[n+]23)cc1	10µM*	?	?	?	?	11µM*
Cc1ccccc1OCCC(=O)N1CCN(S(=O)(=O)c2ccc(F)cc2)CC1	-15%	-13	-1%	-28%	?	17%
CCOc1ccccc1-n1c(SCC(N)=O)nnc1-c1ccccc1	.	-7	2%	-27%	-10%	20%
CC1CCN(CCn2c(=S)[nH]c3ncccc3c2=O)CC1	.	.	.	2%	.	.
O=C(O)c1cc(N/N=C/c2ccc3c(c2)OCCO3)ccc1Cl	481%	163	1.6µM*	?	277%	0%
Nc1nonc1/C(=N/O)N1CCN(CCO)CC1	3%	13	-3%	4%	15%	6%
CCN(CC)CCn1c(=S)[nH]c2cc(C(=O)NCCc3ccc(OC)c(OC)c3)ccc2c1=O	.	-10	.	.	.	.
CCc1ccccc1NC(=O)Cn1nnc(C(=O)OC)c1C(=O)OC	.	-1	-4%[46.1 µM]	-9%[46.1 µM]	.	.
Cc1cc(C)c2c(=O)cc(C(=O)Nc3c(C)n(C)n(-c4ccccc4)c3=O)oc2c1	.	16	21%[46.1 µM]	-18%[46.1 µM]	.	.
O=C(NCCN1C(=O)S/C(=C\c2ccc(Cl)c(Cl)c2)C1=O)c1cnccn1	-7%	-66*	-16%	-5%	16%	-1%
COC(=O)[C@@]1(Cc2ccc(F)cc2)[C@H]2c3cc(C(=O)N(C)C)n(CCSCCO)c3C[C@H]2CN1C(=O)c1ccccc1	13µM*	0	-16%	?	6.6µM*	2%
CN1CCN(CCNC(=O)c2ccc3nc(-c4ccc(F)cc4)c(-c4ccc(F)cc4)nc3c2)CC1	?	-33	-26%[46.1 µM]	?	9.3µM*	2.2µM*
C/C(CC(=O)Nc1ccc(N(C)C)cc1)=N\NC(=O)c1ccc(F)cc1	19%	-6	.	.	-11%	7%
O=C(NC1CCCC1)C(c1ccc(Cl)cc1)N1CCc2ccccc21 (stereo not drawn)	5.9µM*	-23	.	.	.	9%
CC(C)CC(c1nnnn1CCc1ccccc1)N1CCC(C(N)=O)CC1 (stereo not drawn)	9.3µM*	-23	14%	1%	19%	18%
C=C(C)CNC(=S)NNC(=O)CCn1c2ccc(Cl)cc2c2cc(Cl)ccc21	45%	-82*	?	-15%	2.3µM*	-28%
O=C(c1cccs1)c1ccc(-c2cccs2)s1	?	11	?	11µM*	-20%	?
O=C(/C=C1\NC2(CCCC2)Cc2ccccc21)C(=O)N/N=C/c1ccc(O)c(O)c1	?	80	?	?	?	?
Cc1[nH]c2ccccc2c1C(=O)CN1C(=O)NC2(CC(C)CC(C)(C)C2)C1=O (stereo not drawn)	10µM*	-1	?	?	?	2%
CC1=CC[C@@H](COc2ccccc2)O[C@@]2(C1)C(=O)N(Cc1ccccc1C(F)(F)F)c1cccc(Br)c12	.	.	.	-7%[14.2 µM]	.	.
CCOc1ccc(/C=C/c2nc(C#N)c(NCc3ccc(OC)cc3)o2)cc1	.	8	?	6%[46.1 µM]	.	.
Cc1ccc(S(=O)(=O)NCCC(=O)NCCOc2ccccc2)cc1	-7%	-14	3%	0%	?	0%
Cc1cc(C)cc(N=Cc2ccc([N+](=O)[O-])s2)c1	-17%	-1	?	?	0%	?
Cc1cccc(C)c1NC(=O)CNC(=O)C12CC3CC(CC(O)(C3)C1)C2	9%	-73*	0%	?	7%	30%
CCC(CO)Oc1cc(NC(=O)c2cccc(Cl)c2)c2ncn(C(C)C)c2c1 (stereo not drawn)	?	15	.	.	?	?
